# Records with an inconclusive call do not appear. Entries that show only a call come without a potency. Unmarked numbers belong to inactive results. The source made the active and inactive calls. Unless noted, calls follow the shape of the dose curve; as a rule, active = well fitted curve in the direction sought with a large enough effect; inconclusive = small, poorly fitted or top-dose-only effect, or another doubt; inactive = no such curve, though single readings can be large; an effect the other way counts as inactive or inconclusive.
# Legend:
# [1] = target: Luciferin 4-monooxygenase (Photinus pyralis) (UniProt P08659); experiment: Biochemical firefly luciferase enzyme assay for NPC (AID 624030); also: nearly all actives have a fitted effect of over 70% in size; also: potency is read from the fitted curve at half-maximal effect; conditions: purified P. pyralis luciferase, luminescence, 5 min; series mostly up to 58.6 µM
# Summary of the method: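 Purified P. pyralis luciferase at 10 nM in 50 mM Tris Acetate (final), luminescence read within 5 minutes of enzyme addition to compounds. Activity normalised to PTC124 versus DMSO; concentration-response curves classed by r2, magnitude and activity.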
# [2] = S16 Schwann cell viability assay (CellTiter-Glo assay) (AID 624031); conditions: S16 rat Schwann cells viability, 24 h; series mostly up to 57.5 µM;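 also: cellular ATP luminescence as a viability measure; nearly all actives have a fitted effect of over 70% in size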
# Summary of the method: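 This viability control uses native rat S16 Schwann cells grown in DMEM plus 10% FBS. After a 24 h compound treatment at 37 °C, CellTiter-Glo luminescence reports ATP content, scaled against DMSO-treated and cell-free wells.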
# [3] = S16 Schwann cell PMP22 intronic element firefly luciferase assay (AID 624032); conditions: S16 rat Schwann cells, PMP22 element FLuc, 24 h; series mostly up to 57.5 µM; also: nearly all actives have a fitted effect of over 30% in size; also: potency is read from the fitted curve at half-maximal effect
# Summary of the method: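 Rat S16 Schwann cells stably carrying firefly luciferase driven by a PMP22 intronic element, in 10% FBS, treated 24 h at 37 C. ONE-Glo luminescence normalized to PTC124 control and DMSO (0%); curves classed by r2, magnitude and activity.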
# [4] = S16 Schwann cell PMP22 intronic element beta-lactamase assay (AID 624044; calls by dose curve; also: nearly all actives have a fitted effect of over 15% in size); conditions: S16 rat Schwann cells, PMP22 element beta-lactamase FRET, 24 h; ratio activity, negative = inhibition: at 38.3 µM (top of the series) unless noted
# Summary of the method: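 Rat S16 Schwann cells with beta-Lac driven by a PMP22 intronic element, compound-treated 24 h at 37 °C. LiveBLAzer FRET B/G read: 460 nm normalized to potassium clavulanate vs DMSO; 535 nm FRET as viability; concentration-effect curves classified.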
# [5] = target: Voltage-gated inwardly rectifying potassium channel KCNH2 (Homo sapiens) (UniProt Q12809); experiment: qHTS Assay for Small Molecule Inhibitors of the Human hERG Channel Activity (AID 588834); conditions: U2OS BacMam hERG, FluxOR thallium flux fluorescence; series mostly up to 46.1 µM;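 also: top concentration of the series differs between compounds; lower thallium flux fluorescence means stronger hERG block; nearly all actives have a fitted effect of over 50% in size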
# Summary of the method: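 U2OS cells BacMam-transduced with hERG, 2000 cells/well, compound ~10 min at 37 °C before stimulation buffer. FluxOR thallium flux fluorescence read kinetically on FDSS; decrease indicates block; AC50 from Hill fits.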
# Luciferin 4-monooxygenase (Photinus pyralis), sequence (P08659 whole entry, looked up): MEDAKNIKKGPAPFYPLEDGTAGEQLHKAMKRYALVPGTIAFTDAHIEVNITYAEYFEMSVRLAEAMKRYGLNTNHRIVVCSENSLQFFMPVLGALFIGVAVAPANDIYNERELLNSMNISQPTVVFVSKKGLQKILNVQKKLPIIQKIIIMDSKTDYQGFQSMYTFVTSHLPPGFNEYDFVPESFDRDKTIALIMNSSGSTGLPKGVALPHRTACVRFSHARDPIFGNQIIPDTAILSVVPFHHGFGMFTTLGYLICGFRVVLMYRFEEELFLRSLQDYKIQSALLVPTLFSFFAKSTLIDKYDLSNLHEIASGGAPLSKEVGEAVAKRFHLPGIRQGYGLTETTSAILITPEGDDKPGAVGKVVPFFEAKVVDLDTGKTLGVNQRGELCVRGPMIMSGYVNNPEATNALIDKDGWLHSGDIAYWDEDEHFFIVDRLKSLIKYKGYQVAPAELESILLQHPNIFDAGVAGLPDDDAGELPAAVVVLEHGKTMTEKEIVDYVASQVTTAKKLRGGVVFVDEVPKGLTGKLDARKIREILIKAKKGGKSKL
# Voltage-gated inwardly rectifying potassium channel KCNH2 (Homo sapiens), sequence (Q12809 whole entry, looked up): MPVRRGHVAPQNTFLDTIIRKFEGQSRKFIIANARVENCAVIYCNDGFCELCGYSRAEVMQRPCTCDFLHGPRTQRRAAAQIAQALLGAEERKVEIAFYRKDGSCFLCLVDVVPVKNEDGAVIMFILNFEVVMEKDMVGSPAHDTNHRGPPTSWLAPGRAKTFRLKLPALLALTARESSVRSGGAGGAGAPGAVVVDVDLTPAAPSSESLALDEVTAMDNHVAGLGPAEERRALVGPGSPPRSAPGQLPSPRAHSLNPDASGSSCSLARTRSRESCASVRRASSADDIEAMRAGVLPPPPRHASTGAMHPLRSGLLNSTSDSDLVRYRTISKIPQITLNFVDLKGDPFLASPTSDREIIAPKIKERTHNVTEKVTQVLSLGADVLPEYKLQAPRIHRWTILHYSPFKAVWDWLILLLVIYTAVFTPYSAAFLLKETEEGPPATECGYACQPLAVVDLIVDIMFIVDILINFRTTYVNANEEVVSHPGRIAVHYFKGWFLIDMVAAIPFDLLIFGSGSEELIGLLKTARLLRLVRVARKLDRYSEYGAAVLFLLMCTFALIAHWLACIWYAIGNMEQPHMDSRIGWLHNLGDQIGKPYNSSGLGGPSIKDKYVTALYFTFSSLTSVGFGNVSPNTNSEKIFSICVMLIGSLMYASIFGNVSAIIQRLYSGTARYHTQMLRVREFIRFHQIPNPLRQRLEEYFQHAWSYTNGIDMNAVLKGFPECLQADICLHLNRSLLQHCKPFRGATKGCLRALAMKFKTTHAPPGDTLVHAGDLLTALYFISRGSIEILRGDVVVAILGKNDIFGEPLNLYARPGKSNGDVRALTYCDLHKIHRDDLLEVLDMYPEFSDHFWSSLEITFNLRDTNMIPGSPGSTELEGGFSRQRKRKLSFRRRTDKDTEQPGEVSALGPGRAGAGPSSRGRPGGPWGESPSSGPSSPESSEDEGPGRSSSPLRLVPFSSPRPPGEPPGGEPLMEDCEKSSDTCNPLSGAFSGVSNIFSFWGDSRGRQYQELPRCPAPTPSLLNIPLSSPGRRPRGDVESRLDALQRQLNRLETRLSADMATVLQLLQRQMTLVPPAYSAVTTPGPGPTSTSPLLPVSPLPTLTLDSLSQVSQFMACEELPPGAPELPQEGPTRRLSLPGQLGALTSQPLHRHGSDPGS
Structure (SMILES),Potency [1],Potency [2],Potency [3],"ratio activity, negative = inhibition [4] [%]",Potency [5]
NCC(O)CC(=O)O (centres undefined),inactive,inactive,inactive,4.25,–
C[C@]12CC[C@@H]3c4ccc(OC(=O)c5ccccc5)cc4CC[C@H]3[C@@H]1CC[C@@H]2O,inactive,inactive,3.61 µM (active),–,–
O=c1[nH]c(=O)n([C@H]2C[C@H](O)[C@@H](CO)O2)cc1/C=C/Br,–,inactive,–,-1.39,inactive
O=C(O[C@H]1CN2CCC1CC2)N1CCc2ccccc2[C@@H]1c1ccccc1,–,inactive,–,–,–
CN(C)CCOc1ccc(/C(=C(/CCCl)c2ccccc2)c2ccccc2)cc1,inactive,–,–,-1.5,–
CCOC(=O)C1=C(COCCN)NC(C)=C(C(=O)OC)C1c1ccccc1Cl (centres undefined),–,–,inactive,-3.48,–
O=[N+]([O-])c1c(Cl)cccc1-c1c[nH]cc1Cl,inactive,inactive,inactive,-0.605,–
CC1CCCCN1CCCOC(=O)c1ccccc1 (centres undefined),–,inactive,inactive,–,–
C=CCN1CCCC1CNC(=O)c1cc(S(N)(=O)=O)cc(OC)c1OC (centres undefined),inactive,inactive,inactive,1.62,–
COc1ccc(C(=O)c2ccc(C)cc2)c(O)c1,14.4 µM (active),inactive,inactive,6.33,–
CCOC(=O)c1cc(-c2ccccc2)nc2ccc(C)cc12,inactive,inactive,–,4.28,–
CC1CCC(NC(=O)N(CCCl)N=O)CC1 (centres undefined),–,inactive,inactive,2.89,inactive
CCCCCCCCCCCCCCCCCC(=O)OCC(C)O (centres undefined),–,–,inactive,-0.254,inactive

# Source: PubChem BioAssay (NCATS)
